Assay outcomes: PubChem BioAssay, National Center for Advancing Translational Sciences (NCATS)
Shown are actives, neighbours in structure and some others; about 11% of the full set was active somewhere.
PLK1 PBD block – PLK1 (human) polo-box domain binding inhibition; Potency, µM, for inactives: max response, negative = inhibition, actives largely listed as inhibitors; P53350; 2.8% of 360,000 active; AID 720504; Plk1 PBD binding of FITC phosphopeptide, fluorescence polarization; further: series mostly up to about 57 µM; on the % scale 0 is the no-effect control and ±100 the full control effect; nearly all actives have a fitted effect of over 65% in size
G9a block – G9a (human) methyltransferase inhibition. Q96KQ7. G9a H3K9 monomethylation, AlphaScreen, 2 h. Potency, µM (series often up to 102 µM), for inactives: at the top dose activity, negative = inhibition, hits mostly inhibitors. 8.8% of 350,000 active; further: on the % scale 0 is the no-effect control and ±100 the full control effect; nearly all actives have a fitted effect of over 75% in size
Target sequence (Q96KQ7 913-1193 limits assumed): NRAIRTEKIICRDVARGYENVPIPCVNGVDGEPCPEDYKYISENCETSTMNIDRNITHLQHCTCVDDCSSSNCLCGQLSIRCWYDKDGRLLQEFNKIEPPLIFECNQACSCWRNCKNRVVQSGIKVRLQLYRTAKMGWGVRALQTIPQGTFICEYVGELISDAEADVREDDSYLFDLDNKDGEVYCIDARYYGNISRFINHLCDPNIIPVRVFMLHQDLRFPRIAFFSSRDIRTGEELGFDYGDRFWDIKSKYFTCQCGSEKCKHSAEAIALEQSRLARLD
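Using a bead-based AlphaScreen, monomethylated H3K9 product from 2 h room-temperature reactions (G9a 20 nM, peptide 500 nM, SAM 20 uM) was detected with 0.5 ug/mL rabbit anti-H3K9me1 antibody.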
JMJD2A Tudor – JMJD2A Tudor domain (human) inhibition | AlphaScreen JMJD2A-Tudor / H3K4me3 peptide binding | 4.4% of 390,000 active | O75164 | Potency, µM (series often up to 114 µM), without a hit: top-dose activity change, negative = inhibition, actives largely listed as inhibitors | AID 504339; further: on the % scale 0 is the no-effect control and ±100 the full control effect; nearly all actives have a fitted effect of over 50% in size
BAZ2B inh – BAZ2B (human) inhibition; Q9UIF8; AlphaScreen BAZ2B-H3K14Ac peptide displacement; Potency, µM (doses to about 114 µM), for the others: at the highest dose activity change, negative = inhibition, actives largely listed as inhibitors; 4.4% of 360,000 active; AID 504333; further: on the % scale 0 is the no-effect control and ±100 the full control effect; nearly all actives have a fitted effect of over 60% in size
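Multi-concentration screen (max 110 uM) measuring displacement of acetylated histone H3 peptide from BAZ2B by AlphaScreen, using 50 nM protein, 50 nM peptide and 10 ug/mL streptavidin donor plus Ni-chelate acceptor beads.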
HP1b chromo inh – inhibitors of HP1-beta chromodomain binding to methylated histone tails; AlphaScreen HP1-beta / biotin-H3K9me3 peptide binding; Potency, µM (top dose mostly 114 µM), without a hit: at the highest dose activity change, negative = inhibition, hits mostly inhibitors; 0.56% of 390,000 active; AID 540317; further: nearly all actives have a fitted effect of over 70% in size
Target sequence (P83916 whole entry, looked up): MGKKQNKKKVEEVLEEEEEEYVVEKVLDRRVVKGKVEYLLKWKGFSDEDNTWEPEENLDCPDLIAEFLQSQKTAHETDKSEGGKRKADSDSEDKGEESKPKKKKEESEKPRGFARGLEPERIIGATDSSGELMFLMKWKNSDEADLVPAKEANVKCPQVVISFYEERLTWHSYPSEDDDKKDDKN
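AlphaScreen: HP1-beta (50 nM) preformed 30 min with biotin-H3(1-18)K9me3 peptide (50 nM) in PBS pH 7.4, 0.01% Tween-20. Compound added for 30 min at RT, then streptavidin donor/nickel chelate acceptor beads (10 ug/mL) for 30 min.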
VDR inhibitor – blocks the human vitamin D receptor | AID 504847 | VDR-SRC2-3 peptide fluorescence polarization, 2 h | P11473 | 0.93% of 400,000 active | Potency, µM, inactives show max response, negative = inhibition, usual class: inhibitors; further: on the % scale 0 is the no-effect control and ±100 the full control effect
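Compounds are added to VDR with labelled SRC2-3 coactivator peptide and held 2 h at room temperature. Inhibition of the VDR–peptide interaction is then read as a change in fluorescence polarization.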
An asterisk follows results filed as active; ? = inconclusive; / = not tested or not shown; [ ] = another dose, or the depositor's remark. The call rests on the fitted dose curve; in most records, active means well fitted curve in the direction sought with a large enough effect; inconclusive means small, poorly fitted or top-dose-only effect, or another doubt; inactive means no such curve, though single readings can be large; an effect the other way counts as inactive or inconclusive. Potency means the concentration at half of the fitted maximal effect.

SMILES	PLK1 PBD block	G9a block	JMJD2A Tudor	BAZ2B inh	HP1b chromo inh	VDR inhibitor
COc1ccccc1NC(=O)C1CCCN(c2cnccn2)C1 (stereo not drawn)	4%	-1%	-1%	-15%	9%[57 µM]	-4%
Cc1ccc(-c2n[nH]c(=S)n2/N=C/c2sccc2C)cc1	-12%	0.63µM*	-22%	-13%	7%	-2%
O=C(Cn1ncc2c([nH]c3ccccc32)c1=O)N1CCc2ccccc2C1	-7%	0%[59 µM]	-11%	-10%	6%	3%
CSc1nc2nc3c(cc2c(=O)n1-c1ccc(C)cc1)COC(C)(C)C3	-14%	?	-17%	-1%	23%	-2%
Clc1cccc(OCCCCN2CCCCC2)c1	-14%	?	22µM*	56µM*	?	-10%
Cc1ccc(-c2c(C(=O)N3CCN(c4cccc(C)c4C)CC3)oc(=O)c3ccccc23)cc1	/	?	?	/	9%	12%
CCCCn1c(N)c(N(CCOC)C(=O)C2CC(=O)N(Cc3ccc(C)cc3)C2)c(=O)[nH]c1=O (stereo not drawn)	0%	50µM*	-7%	-2%	24%	-9%
CC(=O)NCCCc1nc2ccccc2n1Cc1c(F)cccc1Cl	-3%	/	6%	-6%	35%	-6%
COc1ccc(C(=O)CN2C(=O)N(c3cc(C)cc(C)c3)S(=O)(=O)c3ccccc32)cc1	/	2%[59 µM]	-15%	-10%	11%	4%
CCN(CC)S(=O)(=O)c1cccc(-c2n[nH]c(=S)n2Cc2ccccc2)c1	2%	0.89µM*	?	-36%	37%	2%
CCOC(=O)C1CCN(S(=O)(=O)c2cc3c4c(c2)CC(=O)N4CCC3)CC1	/	4%[59 µM]	-4%	-17%	38%	20%
COc1ccc(NC(=O)C2CCN(S(=O)(=O)c3ccc4c(c3)NC(=O)CO4)CC2)cc1	-3%	/	-23%	-6%	23%	-1%
Cc1cc(Br)cn2c(Cc3ccsc3)c(-c3ccco3)nc12	24µM*	/	/	/	/	/
CN(Cc1ccco1)c1nc(-c2ccccc2C(F)(F)F)nc2ccccc12	/	1%[0.501 µM]	/	/	/	35µM*
Cc1ccc(/C=N/NC(=O)C2(O)c3ccccc3-c3ccccc32)o1	-3%	56µM*	-8%	-31%	30%	-7%
Cc1cccc(NC(=O)C(=O)C2C(=O)Nc3ccccc32)c1 (stereo not drawn)	-1%	45µM*	-35%	-13%	29%	7%
C[C@H](NC(=O)c1ncn2c1C(=O)NC[C@H]2C)C(=O)OC(C)(C)C	-7%	/	/	/	/	/
O=S(=O)(c1cccc(-c2cn3cccnc3n2)c1)N1CCOCC1	?	35µM*	-6%	-2%	32%	4%
COC(=O)c1c(NC(=O)CN2CCC3(O)CCCCC3C2c2ccccc2OC)sc(C)c1C (stereo not drawn)	-9%	-41%	?	-32%	9%	-12%
COc1cc(NC(=O)CCc2c(C)nc3c(c(C)nn3-c3ccccc3)c2C)cc(OC)c1OC	/	8%[59 µM]	5%	-5%	40%	5%
CCC(/C=C1\Oc2ccc(OC)cc2N1C)=C\c1sc2ccccc2[n+]1CCCS(=O)(=O)[O-]	90%	/	-10%	/	39%	-2%
CCC(Sc1ncnc2sc3c(c12)CCCC3)C(=O)OC(C)C (stereo not drawn)	/	164%[59 µM]	82%	178%	104%	3%
CSc1ccc(CNC(=O)CCc2c(C)nn(-c3ccc(N4CCCC4)nn3)c2C)cc1	/	6%[59 µM]	-27%	56µM*	-12%	-1%
CC1CCCCC1NC(=O)CCS(=O)(=O)c1ccc2c(c1)NC(=O)CS2 (stereo not drawn)	?	17%	-26%	-5%	2%	?
COc1ccc(N=C2SC(CC(=O)Nc3ccccc3)C(=O)N2Cc2ccccn2)cc1 (stereo not drawn)	-8%	50µM*	-33%	?	27%	-12%
CCCCCc1c(-c2cccc(F)c2)ncn1CCc1ccccc1OC	0%	/	/	/	/	/
